Reference: PubChem BioAssay AID1611 (NINDS Approved Drug Screening Program, 2009)

Experiment: HSE-luciferase reporter activators – cell-based (AID 1611)
Details: human cells, HSE-luciferase heat shock reporter; stronger effect = higher value

## CN1CCN(CC(=O)N2c3ccccc3C(=O)Nc3cccnc32)CC1
  fold change: 1.06

## CCOc1ccc2c(c1)C(C)=CC(C)(C)N2
  fold change: 1.18

## CC(Cc1cccc(C(F)(F)F)c1)NCCOC(=O)c1ccccc1 (stereo not given)
  fold change: 1.03

## O=C(O)C1=CCNCC1
  fold change: 1.18

## Nc1ccc(S(=O)(=O)Nc2cnc3ccccc3n2)cc1
  fold change: 1.17

## CCc1cccc2c3c([nH]c12)C(CC)(CC(=O)O)OCC3 (stereo not given)
  fold change: 1.02

## Oc1ccc(Cl)c2cccnc12
  fold change: 1.15

## CC(C)COCC(CN(Cc1ccccc1)c1ccccc1)N1CCCC1 (stereo not given)
  fold change: 0.78

## COc1ccc(CCN2CCC(Nc3nc4ccccc4n3Cc3ccc(F)cc3)CC2)cc1
  fold change: 1.64

## COc1ccc(NS(=O)(=O)c2ccc(N)cc2)nn1
  fold change: 1.39

## CCN(CC)CCOC(=O)C(c1ccccc1)C1CCCCC1 (stereo not given)
  fold change: 1.12

## CO[C@@H]1[C@@H](O[C@@H]2O[C@H](C)[C@@H](O[C@H]3C[C@@](C)(O)[C@H](O)[C@H](C)O3)[C@H](N(C)C)[C@H]2O)[C@@H](CC=O)C[C@@H](C)[C@@H](O[C@H]2CC[C@H](N(C)C)[C@@H](C)O2)/C=C/C=C/C[C@H](C)OC(=O)C[C@H]1O
  fold change: 62.6

## CC(C)CC1NC(=O)CNC1=O (stereo not given)
  fold change: 0.55

## N[C@@H]1CONC1=O
  fold change: 1.23

## COc1ccc(CN(CCN(C)C)c2ccccn2)cc1
  fold change: 1.01

## O=C(O)c1ccccc1OP(=O)(O)O
  fold change: 1.04

## CN(Cc1cnc2nc(N)nc(N)c2n1)c1ccc(C(=O)N[C@@H](CCC(=O)O)C(=O)O)cc1
  fold change: 0.91

## C[C@@H]1O[C@@H](O[C@H]2[C@H](Oc3cc(O)c4c(c3)O[C@H](c3ccc(O)cc3)CC4=O)O[C@H](CO)[C@@H](O)[C@@H]2O)[C@H](O)[C@H](O)[C@H]1O
  fold change: 1.36

## CC(=C(CCOP(=O)(O)O)SC(=O)c1ccccc1)N(C=O)Cc1cnc(C)nc1N
  fold change: 0.96

## CC1(C)S[C@@H]2[C@H](NC(=O)[C@@H](N)c3ccc(O)cc3)C(=O)N2[C@H]1C(=O)O
  fold change: 1.21

## Cn1c(=O)c2c(ncn2CCO)n(C)c1=O
  fold change: 0.58

## Cc1ccc(C(=O)c2ccc(CC(=O)O)n2C)cc1
  fold change: 279

## CC[C@H]1OC(=O)[C@H](C)[C@@H](O[C@H]2C[C@@](C)(OC)[C@@H](O)[C@H](C)O2)[C@H](C)[C@@H](O[C@@H]2O[C@H](C)C[C@H](N(C)C)[C@H]2O)[C@](C)(O)C[C@@H](C)C(=O)[C@H](C)[C@@H](O)[C@]1(C)O
  fold change: 0.93

## COC(=O)[C@H]1[C@H]2C[C@@H]3c4[nH]c5cc(OC)ccc5c4CCN3C[C@H]2C[C@@H](OC(=O)c2cc(OC)c(OC)c(OC)c2)[C@@H]1OC
  fold change: 0.6

## N=c1nc(N2CCCCC2)cc(N)n1O
  fold change: 0.77

## CC(COc1ccccc1)NC(C)[C@H](O)c1ccc(O)cc1 (stereo not given in full)
  fold change: 5.01

## CC(=O)OCC(=O)[C@@]1(O)CCC2C3CCC4=CC(=O)CC[C@]4(C)C3C(=O)C[C@@]21C (stereo not given in full)
  fold change: 0.62

## CCN(CC)C(C)CN1c2ccccc2Sc2ccccc21 (stereo not given)
  fold change: 1.55

## CCN(CCCCOC(=O)c1ccc(OC)c(OC)c1)C(C)Cc1ccc(OC)cc1 (stereo not given)
  fold change: 1.27

## CCCCOc1ccc(CC(=O)NO)cc1
  fold change: 0.79

## Nc1nc2c(ncn2COCCO)c(=O)[nH]1
  fold change: 1.01

## CC(=O)OCC1=C(C(=O)O)N2C(=O)[C@@H](NC(=O)Cc3cccs3)[C@H]2SC1
  fold change: 1.09

## O=C1c2c(O)cccc2Cc2cccc(O)c21
  fold change: 0.93

## CCN(CC)C(=O)c1cccc(C)c1
  fold change: 0.91

## COc1c2occc2c(OC)c2c(=O)cc(C)oc12
  fold change: 0.96

## CC(C)NCC(O)COc1ccc(CC(N)=O)cc1 (stereo not given)
  fold change: 0.76

## C=Cc1c(C)c2cc3[nH]c(cc4nc(cc5nc(cc1[nH]2)C(C)=C5CCC(=O)O)C(CCC(=O)O)=C4C)c(C)c3C=C
  fold change: 1.09

## Cc1cc(-c2ccccc2)nnc1NCCN1CCOCC1
  fold change: 0.98

## CCCC(CCC)C(=O)O
  fold change: 0.91

## CCCCCC(C)N (stereo not given)
  fold change: 1.8
